Sampled rows, rich in hits. Any-hit rate of the full collection: about 12%.
G9a block = blocks human histone lysine methyltransferase G9a. Q96KQ7. G9a H3K9 monomethylation, AlphaScreen, 2 h. Potency, µM (titrated, usually from 102 µM), inactives show at the top dose activity, negative = inhibition, usual class: inhibitors. 350,000 compounds, 8.8% hits. AID 504332; further: on the % scale 0 is the no-effect control and ±100 the full control effect; nearly all actives have a fitted effect of over 75% in size
Target sequence (Q96KQ7 913-1193 limits assumed): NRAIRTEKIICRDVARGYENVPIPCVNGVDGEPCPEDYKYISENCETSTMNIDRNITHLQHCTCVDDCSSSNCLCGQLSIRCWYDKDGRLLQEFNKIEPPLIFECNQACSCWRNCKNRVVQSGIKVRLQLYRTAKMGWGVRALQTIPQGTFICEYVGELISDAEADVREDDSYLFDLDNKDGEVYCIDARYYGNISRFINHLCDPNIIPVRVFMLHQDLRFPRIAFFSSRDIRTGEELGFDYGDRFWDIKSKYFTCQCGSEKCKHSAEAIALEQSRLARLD
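AlphaScreen detection with an anti-monomethyl H3K9 antibody quantified product after a 2 h room-temperature reaction containing 500 nM biotinylated H3K9 peptide, 20 µM SAM and 20 nM enzyme, which had been preincubated 15 min with compound.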
HP1b binding inh = HP1-beta chromodomain-methylated histone interaction inhibition; P83916; AlphaScreen HP1-beta / biotin-H3K9me3 peptide binding; Potency, µM (doses to about 114 µM), for the others: at the top dose activity change, negative = inhibition, hits mostly inhibitors; 390,000 compounds, 0.56% hits; AID 540317; further: nearly all actives have a fitted effect of over 70% in size
Target sequence (P83916 whole entry, looked up): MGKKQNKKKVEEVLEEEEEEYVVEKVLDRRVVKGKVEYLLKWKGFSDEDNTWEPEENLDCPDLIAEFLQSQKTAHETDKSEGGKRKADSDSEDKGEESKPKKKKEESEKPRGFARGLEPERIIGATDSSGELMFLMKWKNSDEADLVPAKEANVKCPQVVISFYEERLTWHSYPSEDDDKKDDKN
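HP1-beta protein (50 nM final) preincubated 30 min at room temperature with biotinylated H3(1-18)K9me3 peptide (50 nM) in PBS pH 7.4, 0.01% Tween-20, then compound added for 30 min. AlphaScreen streptavidin donor/nickel chelate acceptor beads (10 ug/mL final), 30 min dark, luminescence read.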
Sfp PPTase inh = Sfp phosphopantetheinyl transferase inhibition | Biochemical Sfp PPTase activity, qHTS | Potency, µM, inactives show largest response in the series, negative = inhibition, usual class: inhibitors | 310,000 compounds, 3.5% hits | AID 1490;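 further: the enzyme is Sfp with the accession as filed and its product quenches rhodamine fluorescence; 0% = enzyme reaction without inhibitor and -100% = no enzyme wells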
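With Hepes-Na pH 7.6 buffer containing 10 mM MgCl2, Sfp (15 nM) modified BHQ-2-YbbR (12.5 uM) using rhodamine-CoA (5 uM). Two reads 30 minutes apart at 525/598 nm yielded each well's rate.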
PLK1 PBD inh = PLK1 (human) polo-box domain binding inhibition; AID 720504; Potency, µM, for the others: max response, negative = inhibition, most hits filed as inhibitors; Plk1 PBD binding of FITC phosphopeptide, fluorescence polarization; 360,000 compounds, 2.8% hits; further: series mostly up to about 57 µM; on the % scale 0 is the no-effect control and ±100 the full control effect; nearly all actives have a fitted effect of over 65% in size
BAZ2B inh = blocks human BAZ2B; AlphaScreen BAZ2B-H3K14Ac peptide displacement; Q9UIF8; 360,000 compounds, 4.4% hits; Potency, µM (highest dose often 114 µM), inactives show at the top dose activity change, negative = inhibition, actives largely listed as inhibitors; further: on the % scale 0 is the no-effect control and ±100 the full control effect; nearly all actives have a fitted effect of over 60% in size
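BAZ2B 50 nM plus b-H3(5-23)K14Ac 50 nM, PBS pH 7.4/0.01% Tween-20, 30 min RT; compound added (max 110 uM), 30 min RT; streptavidin donor/Ni-chelate acceptor beads 10 ug/mL final, 20 min dark; AlphaScreen read.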
JMJD2A Tudor inh = inhibitors of human JMJD2A Tudor domain; O75164; AlphaScreen JMJD2A-Tudor / H3K4me3 peptide binding; Potency, µM (titrated, usually from 114 µM), for inactives: top-dose activity change, negative = inhibition, usual class: inhibitors; 390,000 compounds, 4.4% hits; AID 504339; further: on the % scale 0 is the no-effect control and ±100 the full control effect; nearly all actives have a fitted effect of over 50% in size
An asterisk follows results filed as active; ? = inconclusive; . = not tested or not shown; [ ] = dose if it differs, or a comment. The call rests on the fitted dose curve; in most records, active means well fitted curve in the direction sought with a large enough effect; inconclusive means small, poorly fitted or top-dose-only effect, or another doubt; inactive means no such curve, though single readings can be large; an effect the other way counts as inactive or inconclusive. Potency means the concentration at half of the fitted maximal effect.

SMILES | G9a block | HP1b binding inh | Sfp PPTase inh | PLK1 PBD inh | BAZ2B inh | JMJD2A Tudor inh
COc1ccc(N=Nc2[nH]c3ccc(C)cc3c2O)cc1 | 11µM* | 24% | -16% | 7% | ? | 4%
Cc1ccc(Cc2ccc(C(=O)NNC(N)=S)o2)cc1 | 56µM* | -9% | 2% | 27µM* | -3% | -33%
CN(C)/C=C1/C(=O)N(c2ccc([N+](=O)[O-])cc2)N=C1c1ccccc1 | ? | . | -2% | . | -34% | .
Cc1ccccc1OC(C)C(=O)Nc1ccc2c(c1)OCCO2 (stereo unspecified) | 51% | 24% | -1% | -2% | 0% | -9%
Cc1ccc(S(=O)(=O)N2[C@@H](c3ccc(C#N)cc3)C(C(=O)O)=C[C@H]2CC2CCCC2)cc1 | . | 44% | . | 30µM* | . | -21%
CN(Cc1ccccc1)C1CC(=O)N(c2ccc(C(=O)O)cc2)C1=O (stereo unspecified) | 3.5µM* | 50% | -23% | -3% | 9% | -13%
CC(=O)NS(=O)(=O)c1ccc(NS(=O)(=O)c2ccccc2[N+](=O)[O-])cc1 | . | 36% | -1% | 1% | -3% | 6%
O=C(c1nc(-c2ccc(Cl)cc2)n2c1CCCCC2)N1CCN(c2ccc(F)cc2)CC1 | ? | ? | . | . | 40µM* | 40µM*
COC(=O)[C@@]1(Cc2ccc(F)cc2)[C@H]2c3cc(C(=O)N(C)C)n(Cc4ccccn4)c3C[C@H]2CN1C(=O)c1ccccc1 | ? | 18% | -28% | -10% | ? | -35%
CCOC(=O)/C(=N\Nc1cc(C(F)(F)F)ccc1Cl)N(CC)CC | 3.5µM* | 7% | 14% | 0% | ? | -30%
COc1ccccc1N(CC(=O)NCc1ccco1)C(=O)CCC(=O)Nc1ccccn1 | 6% | 11% | 9% | 5% | -28% | 5%
CCOC(=O)CNC(=O)/C=C/c1ccc2c(c1)OCO2 | 4% | 18% | 13% | -10% | -16% | -2%
NC(=O)c1cccc(C[C@H](C(=O)O)N2C(=O)c3ccc(C(=O)O)cc3C2=O)c1 | -2%[12.7 µM] | . | 4% | . | -4% | ?
CCSc1nnc([C@@H]2CCCN2C(=O)OC(C)(C)C)o1 | 50µM* | 30% | -6% | -5% | 12% | -14%
CN(C)CCCNC(=O)C[C@H]1C[C@H](C(=O)N2CCCCC2)[C@@]2(C)c3[nH]c4cc(-c5ccco5)ccc4c3CCN2C1=O | . | 3% | . | 3% | . | ?
Cc1ccc(CNC(=O)C(=O)NCC2CCCO2)cc1 (stereo unspecified) | -2%[59 µM] | 18% | 14% | 0% | 8% | -7%
COc1cccc(C#CC2=CC(=O)C[C@H](c3ccc(F)cc3)C2)c1 | . | . | . | -18% | . | .
NC(=O)Nc1ccc(Nc2ccccc2)cc1 | 56µM* | -9% | -20% | 3% | ? | -35%
N#Cc1ccc(OCc2noc(-c3ccsc3)n2)cc1 | 28% | 14% | 8% | -2% | 5% | -12%
CCOC(=O)c1ccccc1NC(=O)CSc1nc2ncccc2o1 | 2%[59 µM] | -8% | . | . | -17% | -2%
CCC1=C2CC[C@H]3C(=O)N(CC)C(=O)[C@H]3[C@H]2[C@@]2(C)C(=O)N(CC(=O)OC)C(=O)N2C1=O | . | . | 1% | . | . | .
Clc1ccc(/C(Cc2nc3ccccc3[nH]2)=N\Nc2ccccc2)cc1 | 7.1µM* | -11% | -3% | -8% | ? | ?
COc1cc(NCc2ccccc2)c2ncn(Cc3ccccc3)c2c1 | . | ? | . | 3% | . | 25µM*
Nc1c(-c2n[nH]c(=S)n2-c2ccc(Cl)cc2Cl)cnn1-c1ccccc1 | 4.5µM* | 54% | 3% | -3% | 1% | 6%
CCOC(=O)C1CCN(C(=O)CCc2nnc3ccc(N4CCC(C)CC4)nn23)CC1 | -12% | ? | 13% | 24µM* | -3% | ?
SMILES | G9a block | HP1b binding inh | Sfp PPTase inh | PLK1 PBD inh | BAZ2B inh | JMJD2A Tudor inh
CCCOc1ccc(N2C(=O)CC(N3CCN(c4ccccc4F)CC3)C2=O)cc1 (stereo unspecified) | 20%[59 µM] | 12% | 15% | -9% | 3% | -5%
CCc1nnc(NC(=O)c2ccc(S(C)(=O)=O)cc2)s1 | . | 1% | -6% | 9.5µM* | -5% | -30%[11.4 µM]
CC(=O)N(Cc1ccc(F)cc1)C1=C(NCc2ccccc2)C(=O)c2ccccc2C1=O | 13µM* | ? | -3% | -8% | 45µM* | 56µM*
Cc1onc(-c2ccccc2)c1C(=O)NC(=S)Nc1sc2c(c1C#N)CCC(C)C2 (stereo unspecified) | 3.5µM* | -1% | -6% | 9.5µM* | ? | -31%
Cc1ccccc1C(=O)NCCCNC(=O)c1ccccn1 | 50µM* | 24% | 13% | -5% | -28% | -6%
COc1cc(/C=N/NC(=O)Cn2ccc(C(F)(F)F)n2)cc(OC)c1OC | 14% | -9% | 18% | ? | -1% | -14%
Cc1ccc2nc(C)c3c(c2c1)OC(C(C)(Cl)Br)C3 (stereo unspecified) | -8%[12.7 µM] | 29% | 20µM* | -6% | -39% | -20%
COC(=O)/C(=N/Nc1ccccc1Cl)Sc1nnc(C(O)c2ccccc2)n1-c1ccccc1 (stereo unspecified) | 45µM* | 30% | -22% | -9% | 15% | -18%
COc1ccc(C(=O)CCN2CCN(c3ccccc3F)CC2)cc1 | ? | 51% | 50µM* | 11µM* | -33% | -4%[11.4 µM]
CCOC(=O)C1(C)C=C(Nc2ccc(OC)cc2)C(=O)N1c1ccc(OC)cc1 (stereo unspecified) | 19%[59 µM] | 27% | -3% | 2% | 16% | -3%
COC(=O)[C@@H]1C[C@@]2(O)[C@H](O)[C@H](O)[C@H](O)C[C@H]2N1Cc1ccc(-c2ccccc2)cc1 | 20%[12.7 µM] | 47% | 6% | 1% | 6% | -6%
Cc1ccc(N2CCN(C(=O)c3cnn(-c4ccc(F)cc4F)c3C3CCN(C(=O)OC(C)(C)C)CC3)CC2)c(C)c1 | -6%[59 µM] | 8% | . | . | 17%[57.1 µM] | -32%
COC(=O)[C@@H](NC(=O)N1CCc2nc(-c3ccccc3)c3c(c2C1)CO[C@@H](C)C3)C(C)C | . | . | -3% | . | . | .
NC(=O)N/N=C1\c2ccccc2-c2c(C(N)=O)cccc21 | 7% | 12% | 8% | -11% | -6% | -9%
CC1C(=O)N2CCCc3cc(NS(=O)(=O)c4ccccc4)cc1c32 (stereo unspecified) | ? | 25% | . | -7% | 0% | -1%
COc1cc2c(cc1OC)CN(Cc1cc(=O)oc3c(C)c(C)ccc13)CC2 | 25µM* | 22% | 1% | -12% | -25% | -30%

Compound activity from PubChem BioAssay.
